Inconclusive results are not listed. Active and inactive are the calls of the source. Calls follow the shape of the dose curve; as a rule, active = well fitted inhibition curve with a large enough effect; inconclusive = small, poorly fitted or top-dose-only effect; inactive = flat fitted curve, though single readings scatter.

Sequence of Dual specificity protein kinase CLK4 (Homo sapiens) (Q9HAZ1 whole entry, looked up): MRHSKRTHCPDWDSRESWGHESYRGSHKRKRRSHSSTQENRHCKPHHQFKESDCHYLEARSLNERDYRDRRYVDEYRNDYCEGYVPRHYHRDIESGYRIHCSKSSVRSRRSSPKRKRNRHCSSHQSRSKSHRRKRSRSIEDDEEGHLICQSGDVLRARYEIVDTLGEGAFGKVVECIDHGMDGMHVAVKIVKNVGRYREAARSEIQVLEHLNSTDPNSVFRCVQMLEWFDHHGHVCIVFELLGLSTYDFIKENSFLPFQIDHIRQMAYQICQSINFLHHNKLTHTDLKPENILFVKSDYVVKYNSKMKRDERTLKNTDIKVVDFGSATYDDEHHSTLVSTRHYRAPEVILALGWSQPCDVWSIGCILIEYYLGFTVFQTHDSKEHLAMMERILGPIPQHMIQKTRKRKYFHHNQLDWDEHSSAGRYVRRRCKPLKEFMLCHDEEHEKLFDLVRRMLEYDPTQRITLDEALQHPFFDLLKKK

The assay addresses Dual specificity protein kinase CLK4 (Homo sapiens) (UniProt Q9HAZ1). Briefly: Confirmation Assay for Inhibitors of Clk4 (Kinase-Glo Assay): KU probe. The conditions noted are these: recombinant Clk4, Kinase-Glo ATP luminescence; series mostly up to 76.9 µM. As to the method: NIH Molecular Libraries Probe Production Centers Network [MLPCN] NIH Chemical Genomics Center [NCGC] MLPCN Grant: 1R03MH084827-01 Assay Submitter (PI): Tom Misteli NCGC Assay Overview: Clk4 (Invitrogen, cat# PV3839) was assayed using ATP and the RS repeat peptide (AnaSpec cat # 61722) as substrates. Following the Clk4 reaction, the remaining ATP levels were detected using Promega Kinase-Glo technology wherein the remaining ATP from the kinase reaction is detected using Ultra-Glo luciferase and D-luciferin which generates a bioluminescence signal from the ATP.
NCGC Assay Protocol Summary: Two uL/well of substrate-buffer solution (100 uM RS peptide, 1 uM ATP, 25 mM Tris pH7.5, 10 mM MgCl2, 0.5 mM EGTA, 2.5 mM DTT, 0.01% Triton X-100 final concentration) was dispensed into 1536-well, assay plates (Greiner, solid white medium-binding plates) with Aurora Discovery BioRAPTR Flying Reagent Dispenser (FRD; Beckton-Dickenson). Using a Kalypsys pin tool equipped with a 1536-pin tool, 23 nL of compound solution was transferred to the assay plate. One uL/ well Clk4-buffer solution (25 nM Clk4, 25 mM Tris pH 7.5, 10 mM MgCl2, 0.5 mM EGTA, 2.5 mM DTT, 0.01% Triton X-100, final concentrations) was then added using the FRD yielding a total kinase reaction volume of 3 uL/ well. After 4.5 hours of room temperature incubation, 3 uL Kinase-Glo reagent was added for a final assay volume of 6 uL/ well. Luminescence was detected with the ViewLux plate reader (Perkin Elmer, Waltham, MA) after 5 min incubation using a 5 second exposure time and 2x binning.
(In general: Kinase-Glo measures the ATP left after a reaction by luminescence.)
On to `Cc1noc(C)c1-c1nccc(NCc2ccc(Cl)cc2)n1`, for which the Potency result is “inactive”.

Turning to `c1nc(NCC2CCCOC2)c2cc(-c3ccc4c(c3)OCO4)ccc2n1` (stereo not given), the Potency was 65.4 nM (active).

For `c1cc(-c2ccoc2)nc(-c2ccoc2)n1`, the Potency is 5820 nM (active).

Turning to `COc1ccc(-c2ccnc(NCc3ccc(Cl)c(Cl)c3)n2)cc1OC`, the Potency is 26000 nM (active).

On to `COc1ccc(CNc2ccnc(-c3cccc(OC)c3)n2)cc1`, for which the Potency is 23200 nM (active).

Consider `COc1cccc(-c2nccc(NCc3ccc(Cl)cc3)n2)c1`, for which the Potency is 13000 nM (active).

With `COc1cccc(-c2nccc(NCc3ccc(C)cc3)n2)c1`, the Potency was 23200 nM (active).

As to `c1cc(-c2ccoc2)nc(-c2ccc3c(c2)OCO3)n1`, the Potency is 4120 nM (active).

With `c1ccc(CNc2ccnc(-c3ccc4c(c3)OCO4)n2)cc1`, the Potency is 23200 nM (active).

Regarding `Clc1ccc(Nc2nccc(-c3ccc4c(c3)OCO4)n2)cc1`, the Potency is 368 nM (active).

`CN(CC1CCCCO1)c1ncnc2ccc(-c3ccc4c(c3)OCO4)cc12` (stereo not given): the Potency is 46.3 nM (active).

For `Clc1ccc(CNc2ncncc2-c2ccc3c(c2)OCO3)cc1`, the Potency was 5820 nM (active).

Consider `CN(CC1CCCCC1)c1ncnc2ccc(-c3ccc4c(c3)OCO4)cc12`, for which the Potency is 184 nM (active).

As for `Cc1noc(C)c1-c1ncccn1`, the Potency entry was “inactive”.

For `Clc1cc(Cl)cc(CNc2ncncc2-c2ccc3c(c2)OCO3)c1`, the Potency was 130 nM (active).

Turning to `CCCNc1ncnc2ccc(-c3ccc4c(c3)OCO4)cc12`, the Potency was 58.2 nM (active).

Take `O=C(O)c1ccc(-c2ccc3ncnc(NCC4CCCO4)c3c2)o1` (stereo not given): the Potency was 654 nM (active).

In the case of `Brc1ccc(CNc2nccc(-c3ccc4c(c3)OCO4)n2)cc1Br`, the Potency is 82.3 nM (active).

As for `Cc1c(-c2ccnc(Nc3cc(Br)cc(C(F)(F)F)c3)n2)sc(=O)n1C`, the Potency is 51.9 nM (active).

Consider `Cc1ccc(CNc2ccnc(-c3cccc(C#N)c3)n2)cc1`, for which the Potency is 23200 nM (active).

Consider `CC(C)(C)CNc1ncnc2ccc(-c3ccc4c(c3)OCO4)cc12`, for which the Potency is 65.4 nM (active).

As to `Brc1cc(Br)cc(CNc2nccc(-c3ccc4c(c3)OCO4)n2)c1`, the Potency is 36.8 nM (active).

Regarding `Nc1ncnc2c1c(I)cn2C1OC(CO)C(O)C1O` (stereo not given), the Potency was 11.6 nM (active).

In the case of `c1cncc(CNc2ccnc(-c3ccc4ccccc4c3)n2)c1`, the Potency was 14600 nM (active).

As to `COc1ccc(CNc2ccnc(-c3c(C)noc3C)n2)cc1`, the Potency result is “inactive”.

With `c1coc(CNc2ncnc3ccc(-c4ccc5c(c4)OCO5)cc23)c1`, the Potency is 46.3 nM (active).

With `Clc1ccc(CNc2cc(-c3ccc4c(c3)OCO4)ncn2)cc1`, the Potency was 2320 nM (active).

Turning to `Clc1ccc(CNc2cc(-c3ccc4c(c3)OCO4)ncn2)cc1Cl`, the Potency is 4630 nM (active).

Turning to `CN(C)c1ccc(-c2ncccn2)cc1`, the Potency entry was “inactive”.

Take `c1coc(-c2ccnc(-c3ccc4c(c3)OCO4)n2)c1`: the Potency is 8230 nM (active).

Take `O=C(O)c1ccc(-c2ccc3ncnc(N4CCOCC4)c3c2)o1`: the Potency is 582 nM (active).

Take `Clc1ccc(CNc2ccnc(-c3ccc4c(c3)OCO4)n2)cc1Cl`: the Potency was 13000 nM (active).

For the compound `c1cncc(CNc2nccc(-c3ccc4cn[nH]c4c3)n2)c1`, the Potency is 41.2 nM (active).

On to `Clc1ccc(CNc2nccc(-c3ccc4c(c3)OCO4)n2)cc1Cl`, for which the Potency is 41.2 nM (active).

Regarding `Clc1cc(Cl)cc(CNc2ccnc(-c3ccc4c(c3)OCO4)n2)c1`, the Potency was 4120 nM (active).

Turning to `O=c1cnc2cnc(Nc3ccccc3)nc2n1CCc1ccccc1`, the Potency is 184 nM (active).

For `c1cncc(CNc2ccnc(-c3ccc4cn[nH]c4c3)n2)c1`, the Potency was 292 nM (active).

Consider `O=C(O)c1ccc(-c2ccc3ncnc(NCc4nccs4)c3c2)o1`, for which the Potency is 923 nM (active).

`c1cc(CNc2ccnc(-c3ccc4c(c3)OCO4)n2)ccn1`: the Potency is 16400 nM (active).

In the case of `COc1cccc(Nc2ncc3ncc(=O)n(CCc4ccccc4)c3n2)c1`, the Potency is 92.3 nM (active).

The record behind these values is PubChem BioAssay AID624094 (National Center for Advancing Translational Sciences (NCATS), 2012).
